# According to PubChem BioAssay (NCI):
# Compounds without any hit were thinned out: in the full panel of roughly 79,000, 15% have a hit. A number with no mark means an inactive call. Activity calls are given as the source filed them. Rule as the data show it: active = growth inhibition above about 70%; inactive = the rest.
# Assay: NCI Yeast Anticancer Drug Screen. Data for the sgs1 mgt1 strain (AID 161);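 also: 0% = growth of cultures given vehicle only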
# Details: S. cerevisiae sgs1 mgt1 strain, at 5.0 µM (retest, dose inferred, filed as 0.5), active compounds read high
# Method in brief: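 Growth of a repair-deficient yeast mutant was monitored after compound treatment and expressed as inhibition relative to vehicle-treated cultures.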
row,SMILES,growth inhibition
1,Cc1cc(O)c(C(=O)/C=C/c2cccnc2)c(=O)[nH]1,-5%
2,Oc1ccccc1C(=NNc1ccccc1)c1ccccc1O,46%
3,Cn1c(=S)c2[nH]c(SCCN3CCCCC3)nc2n(C)c1=O,20%
4,Cc1cc(=O)n(-c2cc3cccccc-3n2)[nH]1,2%
5,CC(=O)OCC1OC(n2c(O)c(N=NC(N)=S)c3ccc([N+](=O)[O-])cc32)C(OC(C)=O)C1OC(C)=O (stereo not drawn),-9%
6,COC(=O)NNc1c([N+](=O)[O-])cnn(-c2ccccc2)c1=O,-1%
7,CC(=O)N(C1=C(Cl)C(=O)c2ccccc2C1=O)c1ccc(F)cc1,35%
8,COC(=O)CC1c2cc(OC)c3cccc(OC)c3c2CCC1(C)C(=O)OC (stereo not drawn),95% (active)
9,CC[n+]1c(/C=C/c2ccc(N(C)C)cc2)ccc2ccccc21,-2%
10,COc1ccc(SC2=C(N(C)C)C(=O)c3ccccc3C2=O)cc1,2%
11,C1=C(c2ccccc2)C(=Nc2ccccc2)SC1=Nc1ccccc1,32%
12,Cc1c(O)c(Br)c(Br)c(Br)c1Br,81% (active)
13,CC1(C)OC(C(COC(=O)c2ccc([N+](=O)[O-])cc2)OS(=O)(=O)c2ccc([N+](=O)[O-])cc2)C(C(SCc2ccccc2)SCc2ccccc2)O1 (stereo not drawn),4%
14,Cc1cccc(Cc2ccc(Cl)cc2)c1O,5%
15,C=C(CN(C)C)C(=O)c1ccccc1[N+](=O)[O-],6%
16,CCCCN(CCCC)CC(O)c1cc(-c2ccc(Cl)cc2)nc2c(C)cccc12 (stereo not drawn),19%
17,O=C(Nc1ccc(Cl)cc1)NS(=O)(=O)c1c(-c2ccccc2)oc2ccccc2c1=O,7%
18,Cc1cc(CN(Cc2ccccc2)Cc2nc3ccccc3[nH]2)c(O)c(CN(Cc2nc3ccccc3[nH]2)Cc2nc3ccccc3[nH]2)c1,1%
19,COC1=CC2=CCC3C(CCC4(C)C(C(C)=O)CCC34)C2(C)CC1 (stereo not drawn),-1%
20,OC(C1CCCCN1)C1CC(c2ccccc2)Nc2c(Cl)cc(Cl)cc21 (stereo not drawn),-1%

row,SMILES,growth inhibition
1,CN(C)C1=C(Cl)C(=O)c2ccccc2C1=O,14%
2,CCCCCNC(=O)C1C(=O)N(CCCCC)C(=O)/C1=N\N (stereo not drawn),2%
3,O=C(Nc1ccc(Cl)cc1)OCCOCCOC(=O)Nc1ccc(Cl)cc1,25%
4,CCCC(CC)c1c(O)c(O)c(C(CC)CCC)c(C(CC)CCC)c1C(CC)CCC (stereo not drawn),-10%
5,Cc1ccc(NC(=S)SCc2ccc3c(c2)OCO3)cc1Cl,16%
6,CN(C)CCCNc1ccc(O)c2c1C(=O)c1ccccc1C2=O,96% (active)
7,CC1=C(C(=O)Nc2ccc(Cl)c(Cl)c2)C(c2ccco2)C(C(=O)Nc2ccc(Cl)c(Cl)c2)=C(C)N1,-4%
8,Cc1ccccc1NC(=O)CSC(N)=O,1%
9,Cc1[nH]c2ccccc2c1C(C)CC(O)c1ccccc1 (stereo not drawn),2%
10,Cn1c(=O)ccc2cc(C(=O)c3ccccc3)ccc21,-9%
11,c1ccc2c(c1)N=c1ccccc1=P21c2ccccc2Nc2ccccc21,84% (active)
12,Nc1[nH]cnc(=S)c1NC=O,-2%
13,COC(=O)CCC(=O)c1ccc2c(c1)CC1(Cc3ccccc3C1)C2,24%
14,CCC[CH2][Sn]([CH2]CCC)([O]C(=O)c1cc(F)cc(F)c1)[O][Sn]([CH2]CCC)([CH2]CCC)[O]C(=O)c1cc(F)cc(F)c1,40%
15,CCOC(=O)CSC(=S)Nc1ccc(Cl)cc1,5%
16,CC1(C)CC(=O)C(C(c2ccc3c(c2)OCO3)N2CCOCC2)C(=O)C1 (stereo not drawn),-21%
17,COC(=O)c1c(C)cccc1C(=O)c1c(C)cc(C)cc1C,-1%
18,C=C1C(=O)OC2CC3(C)CC(O)C(O)C(=C)C3CC12 (stereo not drawn),-1%
19,CCOC(=O)C1=C(N)N(S(=O)(=O)c2ccc(C)cc2)CCC(C(=O)OC)=C1,5%

# Same assay, conditions: S. cerevisiae sgs1 mgt1 strain, at 50.0 µM (retest, dose inferred, filed as 5.0), active compounds read high
row,SMILES,growth inhibition
1,Cc1cc(O)c(C(=O)/C=C/c2cccnc2)c(=O)[nH]1,92% (active)
2,Oc1ccccc1C(=NNc1ccccc1)c1ccccc1O,97% (active)
3,Cn1c(=S)c2[nH]c(SCCN3CCCCC3)nc2n(C)c1=O,69%
4,Cc1cc(=O)n(-c2cc3cccccc-3n2)[nH]1,98% (active)
5,CC(=O)OCC1OC(n2c(O)c(N=NC(N)=S)c3ccc([N+](=O)[O-])cc32)C(OC(C)=O)C1OC(C)=O (stereo not drawn),72% (active)
6,COC(=O)NNc1c([N+](=O)[O-])cnn(-c2ccccc2)c1=O,-14%
7,CC(=O)N(C1=C(Cl)C(=O)c2ccccc2C1=O)c1ccc(F)cc1,99% (active)
8,COC(=O)CC1c2cc(OC)c3cccc(OC)c3c2CCC1(C)C(=O)OC (stereo not drawn),95% (active)
9,CC[n+]1c(/C=C/c2ccc(N(C)C)cc2)ccc2ccccc21,99% (active)
10,COc1ccc(SC2=C(N(C)C)C(=O)c3ccccc3C2=O)cc1,92% (active)
11,C1=C(c2ccccc2)C(=Nc2ccccc2)SC1=Nc1ccccc1,99% (active)
12,Cc1c(O)c(Br)c(Br)c(Br)c1Br,96% (active)
13,CC1(C)OC(C(COC(=O)c2ccc([N+](=O)[O-])cc2)OS(=O)(=O)c2ccc([N+](=O)[O-])cc2)C(C(SCc2ccccc2)SCc2ccccc2)O1 (stereo not drawn),98% (active)
14,Cc1cccc(Cc2ccc(Cl)cc2)c1O,99% (active)
15,C=C(CN(C)C)C(=O)c1ccccc1[N+](=O)[O-],91% (active)
16,CCCCN(CCCC)CC(O)c1cc(-c2ccc(Cl)cc2)nc2c(C)cccc12 (stereo not drawn),96% (active)
17,O=C(Nc1ccc(Cl)cc1)NS(=O)(=O)c1c(-c2ccccc2)oc2ccccc2c1=O,99% (active)
18,Cc1cc(CN(Cc2ccccc2)Cc2nc3ccccc3[nH]2)c(O)c(CN(Cc2nc3ccccc3[nH]2)Cc2nc3ccccc3[nH]2)c1,70% (active)
19,COC1=CC2=CCC3C(CCC4(C)C(C(C)=O)CCC34)C2(C)CC1 (stereo not drawn),40%
20,OC(C1CCCCN1)C1CC(c2ccccc2)Nc2c(Cl)cc(Cl)cc21 (stereo not drawn),99% (active)

row,SMILES,growth inhibition
1,CN(C)C1=C(Cl)C(=O)c2ccccc2C1=O,93% (active)
2,CCCCCNC(=O)C1C(=O)N(CCCCC)C(=O)/C1=N\N (stereo not drawn),3%
3,O=C(Nc1ccc(Cl)cc1)OCCOCCOC(=O)Nc1ccc(Cl)cc1,93% (active)
4,CCCC(CC)c1c(O)c(O)c(C(CC)CCC)c(C(CC)CCC)c1C(CC)CCC (stereo not drawn),76% (active)
5,Cc1ccc(NC(=S)SCc2ccc3c(c2)OCO3)cc1Cl,98% (active)
6,CN(C)CCCNc1ccc(O)c2c1C(=O)c1ccccc1C2=O,99% (active)
7,CC1=C(C(=O)Nc2ccc(Cl)c(Cl)c2)C(c2ccco2)C(C(=O)Nc2ccc(Cl)c(Cl)c2)=C(C)N1,-4%
8,Cc1ccccc1NC(=O)CSC(N)=O,36%
9,Cc1[nH]c2ccccc2c1C(C)CC(O)c1ccccc1 (stereo not drawn),62%
10,Cn1c(=O)ccc2cc(C(=O)c3ccccc3)ccc21,-5%
11,c1ccc2c(c1)N=c1ccccc1=P21c2ccccc2Nc2ccccc21,99% (active)
12,Nc1[nH]cnc(=S)c1NC=O,-5%
13,COC(=O)CCC(=O)c1ccc2c(c1)CC1(Cc3ccccc3C1)C2,46%
14,CCC[CH2][Sn]([CH2]CCC)([O]C(=O)c1cc(F)cc(F)c1)[O][Sn]([CH2]CCC)([CH2]CCC)[O]C(=O)c1cc(F)cc(F)c1,95% (active)
15,CCOC(=O)CSC(=S)Nc1ccc(Cl)cc1,95% (active)
16,CC1(C)CC(=O)C(C(c2ccc3c(c2)OCO3)N2CCOCC2)C(=O)C1 (stereo not drawn),4%
17,COC(=O)c1c(C)cccc1C(=O)c1c(C)cc(C)cc1C,82% (active)
18,C=C1C(=O)OC2CC3(C)CC(O)C(O)C(=C)C3CC12 (stereo not drawn),14%
19,CCOC(=O)C1=C(N)N(S(=O)(=O)c2ccc(C)cc2)CCC(C(=O)OC)=C1,-1%
